# Compound activity (PubChem)
# This is a sample that favours compounds with a hit; in the whole collection about 0.49% have one here.
# Vif-A3F inh: inhibitors of Vif-A3F interaction | HeLa A3F-eYFP + Vif (tagged APOBEC3F with the HIV-1 protein that degrades it), YFP fluorescence increase | Potency, µM (series often up to 46.1 µM), for the others: top-dose activity, negative = active | 390,000 compounds, 0.2% hits | AID 602313; further: potency means the concentration at half of the fitted maximal effect; % of control where 0% means no effect; nearly all actives have a fitted effect of over 65% in size
#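 HeLa cells stably expressing A3F-eYFP plus Vif, plated and incubated overnight at 37 deg C, then exposed to compounds overnight at 37 deg C. Blocked degradation read as raised yellow fluorescence (Ex 488/Em 500-530).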
# Pin1 inhibitor: inhibitors of human Pin1 | Potency, µM (doses to about 115 µM), without a hit: at the highest dose activity, negative = inhibition, hits mostly inhibitors | Pin1 FP peptide displacement, HiFluor488, 10 min | 390,000 compounds, 0.009% hits; active means well fitted inhibition curve with a large enough effect in the polarisation, with a control signal flat, not every such curve was filed as active; inconclusive means small, poorly fitted or top-dose-only effect, or effect the other way, or a change in a side signal; inactive means no such curve, though single readings can be large or run the other way; the % refers to the polarisation; further: potency means the concentration at half of the fitted maximal effect; on the % scale 0 is the no-effect control and ±100 the full control effect
# Target sequence (Q13526 whole entry, looked up): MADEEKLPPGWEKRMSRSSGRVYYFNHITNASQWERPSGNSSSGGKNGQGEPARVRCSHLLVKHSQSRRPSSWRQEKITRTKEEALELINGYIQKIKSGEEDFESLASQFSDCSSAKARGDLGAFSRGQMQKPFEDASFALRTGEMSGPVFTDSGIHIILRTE
# LDHA block: blocks human lactate dehydrogenase A. 480,000 compounds, 0.15% hits. purified LDHA, NADH/diaphorase-resazurin fluorescence; active compounds read low. P00338. activity change, % (values are at about 110 or 230 µM); in the data active means activity change below about -30%; inconclusive means mostly about -25% to -30%;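 further: plate controls were DMSO wells for no effect and wells without enzyme for full effect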
#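 LDH5 2 nM; NADH 0.06 mM, pyruvate 0.2 mM; 200 mM Tris pH 7.4, EDTA, Tween-20; 5 min RT. Detection: diaphorase 0.133 mg/mL + resazurin 37 µM, fluorescence ex540/em590 at 0 and 20 min; normalized to enzyme-free and DMSO wells.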
# IDH1 R132H inh: blocks human mutant IDH1 R132H enzyme. O75874. IDH1-R132H enzyme, NADPH consumption, diaphorase/resazurin fluorescence. Potency, µM (titrated, usually from 76.6 µM), for inactives: top-dose activity change, negative = inhibition, most hits filed as inhibitors. 390,000 compounds, 0.093% hits; further: potency means the concentration at half of the fitted maximal effect; on the % scale 0 is the no-effect control and ±100 the full control effect; nearly all actives have a fitted effect of over 65% in size
#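 IDH1-R132H (0.5 ug/mL dispensed) in pH 7.5 Tris buffer was preincubated 30 min with compound, then given a substrate mix of 0.016 mM NADPH and 2 mM alpha-KG for 80 min at room temperature; remaining NADPH was read by diaphorase/resazurin fluorescence.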
# Vif-A3G inh: Vif-A3G binding inhibition; Potency, µM (top dose mostly 46.1 µM), for the others: top-dose activity, negative = active, usual class: inhibitors; HeLa A3G-eYFP + Vif (tagged APOBEC3G with the HIV-1 protein that degrades it), YFP fluorescence, overnight; 410,000 compounds, 0.076% hits; AID 602310; further: potency means the concentration at half of the fitted maximal effect; on the % scale 0 is the no-effect control and ±100 the full control effect; nearly all actives have a fitted effect of over 60% in size
# Target sequence (Q9HC16 whole entry, looked up): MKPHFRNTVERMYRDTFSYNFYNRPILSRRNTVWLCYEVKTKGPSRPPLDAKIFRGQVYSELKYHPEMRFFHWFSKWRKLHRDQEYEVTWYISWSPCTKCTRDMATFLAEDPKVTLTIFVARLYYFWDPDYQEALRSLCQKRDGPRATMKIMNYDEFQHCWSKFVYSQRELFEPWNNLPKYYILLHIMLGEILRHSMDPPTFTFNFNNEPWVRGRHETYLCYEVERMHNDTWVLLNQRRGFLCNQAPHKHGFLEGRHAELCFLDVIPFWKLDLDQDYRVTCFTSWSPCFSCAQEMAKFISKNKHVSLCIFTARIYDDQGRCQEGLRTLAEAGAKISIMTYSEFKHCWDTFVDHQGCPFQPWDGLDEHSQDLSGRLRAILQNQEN
#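 HeLa cells stably expressing Vif and C-terminally eYFP-tagged A3G, seeded overnight at 37 deg C, then exposed to compound by pintool overnight at 37 deg C. Rise in yellow fluorescence (Ex 488/Em 500-530, Acumen) marks blocked Vif-driven A3G degradation.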
# Tb PGK inh: inhibitors of T. brucei phosphoglycerate kinase; PGK/GAPDH coupled, Kinase-Glo luminescence, 60 min; Potency, µM (top dose mostly 57.5 µM), without a hit: at the highest dose activity change, negative = inhibition, most hits filed as inhibitors; 380,000 compounds, 0.043% hits; AID 602233; further: potency means the concentration at half of the fitted maximal effect; on the % scale 0 is the no-effect control and ±100 the full control effect; nearly all actives have a fitted effect of over 60% in size
#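 Recombinant glycosomal PGK reaction used 1,3-bisphosphoglycerate generated in-well by GAPDH (100nM final) in 100mM TEA pH 7.6, 5mM MgCl2, 0.01% Tween-20. After 60 minutes at room temperature, ATP was read by Kinase-Glo Plus luminescence end-point.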
# The depositor's hits bear a star; i = inactive; ? = inconclusive; · = no result given; [ ] = another dose, or the depositor's remark. Unless noted, the call rests on the fitted dose curve; in most records, active means well fitted curve in the direction sought with a large enough effect; inconclusive means small, poorly fitted or top-dose-only effect, or another doubt; inactive means no such curve, though single readings can be large; an effect the other way counts as inactive or inconclusive.
SMILES,Vif-A3F inh,Pin1 inhibitor,LDHA block,IDH1 R132H inh,Vif-A3G inh,Tb PGK inh
S=c1[nH]nc(-c2cc(-c3ccccc3)n[nH]2)n1/N=C/c1ccc(Cl)c(Cl)c1,1%,?,-42*,-3%,0%,-23%
c1ccc2[nH]c(-c3ccnc4ccccc34)nc2c1,-4%,-7%,-3,8%,-14%,4%
Cc1ccc(C)c(C(C)NC(=O)c2cccnc2)c1 (configuration not stated),·,·,0,·,·,·
COc1ccc(CN2CCN(CCSc3ccc(C)cc3)CC2)c(OC)c1OC,3%,-10%,-37*,-5%,7%,-9%
Cc1cccc(C)c1NC(=O)CN(C)C(=O)COC(=O)c1cccnc1Nc1ccccc1F,·,·,6,·,·,·
O=C(OCC12CC3CC(CC(C3)C1)C2)c1ccc(NCc2cc(O)ccc2O)cc1,22µM*,1%,18,-11%,-15%,6%
COc1ccc(/C(C#N)=C\c2ccccc2F)cc1OC,·,·,6,·,·,·
Cc1ccccc1-n1nnnc1SCC(=O)c1ccc(Br)s1,·,·,10,·,·,·
CC(C)CNc1ncnc2c1sc1nc(N3CCOCC3)c3c(c12)CC(C)(C)OC3,·,3%,-6,0%,0%,-9%
COc1ccc2[nH]c(C(=O)N/N=C/c3ccccc3OC)cc2c1,-16%,-4%,-5,2%,?,·
Cc1ccc(N=C2NC(=O)/C(=C/c3cn(C)c4ccccc34)S2)cc1C,?,?,-1,1%,8.9µM*,-8%
CC(OC(=O)c1ccccc1Cc1ccccc1)C(=O)NC(N)=O (configuration not stated),·,·,11,·,·,·
Cc1cc(OCC(=O)Nc2nnc(C3CC3)s2)ccc1Cl,-1%,·,-3,-8%,2.8µM*,6%
CC(C)Cc1nnc(NC(=O)c2nn(Cc3ccccc3)c(=O)c3ccccc23)s1,·,·,8,·,·,·
CN1OC[C@@H]2CN(C(=O)c3ccco3)[C@H](c3ccc(-c4ccc(C#N)cc4)cc3)C[C@@H]21,-6%,·,-17,-1%,1%,-8%
Cc1ccc(-n2nc3c(N4CCCC(C(=O)NCc5ccccc5C)C4)nnc(C)c3c2C)cc1 (configuration not stated),13µM*,38%,6,-2%,-9%,-1%
O=C(Nc1ccc(F)c(F)c1)C1CCN(c2nc3ccccc3o2)CC1,·,·,-2,·,·,·
O=C1c2cccc3c(N4CCCCC4)ccc(c23)C(=O)N1c1ccccc1O,8.9µM*,?,1,4%,14%,i
COc1ccc(OCc2nc(C#N)c(NCc3ccco3)o2)cc1,·,·,1,·,·,·
COc1nc2ccccc2nc1N1CCC(C(=O)NCc2ccc(F)cc2)CC1,·,·,-4,·,·,·
CCOC(=O)C1CCN([C@H]2CS(=O)(=O)C[C@@H]2S(=O)(=O)c2ccc(OCC)cc2)CC1,·,·,-7,·,·,·
C=CCNC(=S)N/N=C(\C)c1cccc(OC)c1,?,-1%,-1,2%,1%,-1%
Cc1c(N2C(=O)/C(=C/c3ccccc3)SC2=S)c(=O)n(-c2ccccc2)n1C,6%,2%,-7,1%,0%,4%
Nc1c(C(=O)OCC(=O)Nc2cccc([N+](=O)[O-])c2)[nH]c(=O)[nH]c1=O,4%,?,-15,5%,2%,18µM*
Cc1cc(C)c(NC(=O)Cn2cc(S(=O)(=O)Cc3ccccc3F)c3ccccc32)c(C)c1,6%,-3%,-31*,0%,-2%,3%
CC1CC(C)C[N+](=C2C=C(N3CCCC3)CC(C)(C)C2)C1 (configuration not stated),13%,1%,-99*,3%,6%,3%
Cc1cc(Br)ccc1SCC(=O)OC/C(O)=C(\C#N)c1nc2ccccc2[nH]1,25µM*,?,-1,3%,-6%,-1%
O=C(O)c1ccc(/C=C2/SC(=S)N(Cc3ccccc3)C2=O)cc1,1%,-15%,-5,0%,-5%,-5%
